# Compound activity: PubChem, National Center for Advancing Translational Sciences (NCATS)
# In the library only some 14% were active in any assay of this set; here they are far more common.
# LASV entry inh: qHTS for Inhibitors of binding or entry into cells for Lassa Virus | Potency, µM (highest dose often 37.9 µM), inactives show at the top dose activity change, negative = inhibition, actives largely listed as inhibitors | hit rate 1.2% among 300,000 | Lassa virus pseudotype entry inhibition, cell reporter; calls by dose curve; tested in HEK293 cells; also: potency is read from the fitted curve at half-maximal effect; nearly all actives have a fitted effect of over 50% in size
# HCV inh: qHTS Assay for Inhibitors of Hepatitis C Virus (HCV); Huh7.5.1 HCVcc-Cre infection, luciferase reporter, 44 h; hit rate 3.4% among 340,000; AID 651820, 2012; Potency, µM (titrated, usually from 41.8 µM), for the others: top-dose activity change, negative = inhibition, actives largely listed as inhibitors; also: potency is read from the fitted curve at half-maximal effect
#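 1,000 cells/well; 4 h culture; + compound; + HCVcc-Cre (~0.5 moi); 44 h; luciferase substrate, RT 15 min; read 15 sec.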
# MARV entry inh: qHTS for inhibitors of binding or entry into cells for Marburg Virus; Marburg virus pseudotyped entry inhibition, cell reporter; Potency, µM (highest dose often 37.8 µM), without a hit: at the highest dose activity change, negative = inhibition, actives largely listed as inhibitors; hit rate 1.8% among 300,000; calls by dose curve; tested in HEK293 cells; also: potency is read from the fitted curve at half-maximal effect
# Pf growth 96h: Primary qHTS for delayed death inhibitors of the malarial parasite plastid, 96 hour incubation. Potency, µM (series often up to 28.7 µM), for inactives: top-dose activity change, negative = inhibition, most hits filed as inhibitors. P. falciparum luciferase reporter growth, 96 h. AID 504834, 2011. hit rate 6.9% among 320,000; also: potency is read from the fitted curve at half-maximal effect
#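 Cell-based qHTS: luciferase-tagged P. falciparum in erythrocytes (2% hematocrit, 0.05% parasitemia final) incubated with compounds for 96 hours, 37 C, 5% CO2; luciferase detection reagent then added and luminescence measured.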
# Pf growth 48h: Primary qHTS for delayed death inhibitors of the malarial parasite plastid, 48 hour incubation; Potency, µM (top dose mostly 28.7 µM), inactives show top-dose activity change, negative = inhibition, actives largely listed as inhibitors; AID 504832, 2011; P. falciparum luciferase growth in erythrocytes, 48 h; hit rate 5.9% among 310,000; also: potency is read from the fitted curve at half-maximal effect
#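 Compounds are pin-transferred into medium, infected erythrocytes (2% hematocrit, 0.1% parasitemia final) are added, and plates sit one parasite generation at 37 C in 5% CO2. Detection reagent is then added and luminescence measured.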
# HCMV antiviral: qHTS Assay for inhibitors of the human cytomegalovirus (HCMV); HFF cells, HCMV-luciferase reporter, 72 h; stronger effect = lower value; activity change, negative = inhibition, % at 57.5 µM; hit rate 4.5% among 410,000; AID 1259415, 2018; in the data active = activity change below about -60%; inconclusive = no clear call, values can overlap the other calls; inactive = above about -39%
#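 After 16 h attachment at 37C, HFF cells received test compound and HCMV-luciferase (1 PFU/cell); reporter luminescence read 72 h later, data normalized against buffer-only and known inhibitor Salinomycin.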
# * = called active by the depositor; ? = inconclusive; . = no result given; + = active, no number; ! = not active in a repeat; [ ] = dose if it differs, or a comment. Unless noted, calls follow the shape of the dose curve; as a rule, active = well fitted inhibition curve with a large enough effect; inconclusive = small, poorly fitted or top-dose-only effect, or another doubt; inactive = no such curve, though single readings can be large or run the other way. % is scaled to controls: 0 for no effect and ±100 for the full control effect.
SMILES,LASV entry inh,HCV inh,MARV entry inh,Pf growth 96h,Pf growth 48h,HCMV antiviral
O=C(NCCn1cc(SCc2ccccc2)c2ccccc21)c1ccccc1F,?,11.2µM*,?,?,?,10.5
Cc1cc(C)cc(C(=O)n2nc(C)c(S(=O)(=O)N3CCCCCC3)c2C)c1,-7.5%[46.1 µM],.,.,.,.,-8.0
CCOc1ncnc2c1[nH]c1ccccc12,-4.4%,10µM*,?,-5.9%,92.2%,4.9
CC(=O)Nc1ccc(NC(=O)c2cc(-c3ccccc3)nc3ccccc23)cc1,-1.2%,?,-22.1%,12.2%,-18.8%,94.4
COc1ccc(Nc2nnc(-c3ccc4c(c3)OCO4)o2)cc1,.,.,.,.,.,121.3
CCOc1ccc(NC(=O)N2CC3CCCN3c3ccccc32)cc1 (stereo not drawn),-28.9%[46.1 µM],.,.,.,.,-10.8
COc1ccc(/C=C/c2nc(S(=O)(=O)c3ccccc3)c(NCCCN(C)C)o2)cc1OC,.,6.9%,.,?,11.7µM*,43.0
CCOC(=O)CSc1nc2cc(OC)c(OC)cc2c2nc(-c3ccccc3)nn12,15.7%[46.1 µM],.,-15.0%[46.1 µM],.,.,11.3
CCc1nc(SCC(=O)N2CCCCC2)c2c(=O)n(C)c(=O)n(C)c2n1,.,?,.,-16.2%,?,-29.5
COc1ccc(-c2nc3ccc(C(=O)NCc4ccccc4)cc3nc2-c2ccc(OC)cc2)cc1,19.5%[46.1 µM],.,.,.,.,-4.6
N#Cc1ccc(S(=O)(=O)N2CCCCC2c2cc(C(=O)NCc3cccnc3)no2)cc1 (stereo not drawn),.,.,.,.,.,-10.1
COc1cccc(CN2C(=O)C(C)N(C(=O)c3c(F)cccc3F)c3ccccc32)c1 (stereo not drawn),.,10µM*,.,6.57µM*,9.28µM*,-83.2*
CN(C)c1ccc(C=c2c3cc([N+](=O)[O-])ccc3n3c2cc(-c2ccccc2)[n+]3C)cc1,8.91µM*,?,?,.,.,-100.0*
CCN(Cc1ccccc1)C(=O)COc1ccccc1,-4.3%,26.7%,17.8%,8.28µM*,16.2%,62.8
Cc1ccccc1OCC(=O)Nc1ccccc1C(=O)N1CCCCC1,12.5%,-2.3%,8.6%,10.4µM*,6.5%,20.0
CN(C)C=NC(=O)c1cc2c(n(-c3ccccc3)c1=O)CC(C)(C)CC2=O,?,.,-2.1%[46.1 µM],.,.,5.1
CCOC(=O)[C@H]1[C@H]2COc3ccc(C)cc3[C@@H]2N2C(=O)CN(Cc3ccc(C)cc3)C(=O)[C@@]12C,.,-12.7%,.,?,?,35.3
COC(=O)c1ccc2cn[nH]c2c1,.,.,.,.,.,46.5
COc1ccccc1NC(=O)Nc1nc(CC(=O)Nc2cccc(F)c2)cs1,-28.1%,11.5%,-24.2%,2.08µM*,4.15µM*,-0.8
CCOc1ccc2c(c1)c(N=NC(N)=S)c(O)n2C,.,0.7%,.,5.22µM*,9.28µM*,-39.8
COc1ccc(-c2nnc3n2N=C(C)CS3)cc1,-12.7%,-0.2%,24.1%,89.5%,53.2%,-28.9
CN1/C(=C\C=[N+](C)c2ccccc2)C(C)(C)c2ccccc21,4.61µM*,11.2µM*,?,2.08µM*,0.415µM*,-94.7*
Cc1ccc(S(=O)(=O)CC(=O)c2ccc(C(C)(C)C)cc2)cc1,-16.6%,7.1%,-20.3%,2.62µM*,2.33µM*,18.3
COc1ccc(-c2oc3ccccc3c2C#CC(C)(C)O)cc1,.,7.94µM*,.,1.85µM*,?,1.1
COC(=O)C1=C(N)OC2=C(C(=O)CCC2)C1c1ccc2c(c1)OCO2 (stereo not drawn),.,7.4%,.,-15.2%,20.1%,23.1
CCOc1ccc(CNC(=O)CS(=O)(=O)c2cccc3nsnc23)cc1,-5.4%[46.1 µM],.,.,.,.,11.4
COc1ccc(NC(=O)c2c(-c3ccccc3)c(-c3ccccc3)nn(C)c2=O)cc1OC,-16.5%[46.1 µM],.,-3.1%[46.1 µM],.,.,11.4
Cc1ccc(N(CC(=O)NC2CCCC2)C(=O)c2nsc(Cl)c2Cl)cc1,3.6%[46.1 µM],-12.0%,-12.0%[46.1 µM],?,-12.9%,-74.9*
CCN(CC)C(=O)c1cccc(-c2csc(C(C)(NC(C)=O)c3ccc(OC)cc3)n2)c1 (stereo not drawn),.,.,.,.,.,46.6
